Compound activity as filed in PubChem BioAssay.
NPC1 prom act = NPC1 promoter activation; Huh7 NPC1 promoter luciferase reporter, 24 h; Potency, µM (titrated, usually from 9.22 µM), most hits filed as activators; 320,000 tested, 2.4% active; AID 485313; also: nearly all actives have a fitted effect of over 60% in size
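Stably transfected Huh7 (NPC1 promoter→luciferase), 1500 cells/well in Opti-MEM + 10% FBS, 2 h settle, then compound 24 h at 37 °C. Luminescence after 10 min with Amplite reagent.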
ELG1 genotoxic = inducers of genotoxicity in HEK293T ELG1-luciferase cells; HEK293T ELG1-luciferase reporter, luminescence, 16 h; Potency, µM (titrated, usually from 46 µM), usual class: activators; 330,000 tested, 1.3% active; also: nearly all actives have a fitted effect of over 60% in size
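Reporter readout depends on ELG1 protein level, which increases with genetic stress. After 16 hr compound exposure at 37 °C, luciferase activity was quantified using ONE-Glo.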
SMN2 splice enh = increases expression of the SMN2 splice variant. HEK293 SMN2-luciferase splicing reporter, luminescence, 30-36 h. Potency, µM (doses to about 46.1 µM), hits mostly activators. 210,000 tested, 2.8% active. AID 1458; also: nearly all actives have a fitted effect of over 55% in size
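qHTS luciferase splicing reporter: luminescence rises when SMN2 exon 7 is included in transfected HEK293 cells. Compound exposure lasted 30-36 h at 37C, with 4.5 mM final sodium butyrate as control, followed by a ONE-Glo read.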
FLuc modulator = inhibits or activates purified firefly luciferase, miR-21 counter-screen; P08659; purified FLuc, Km substrates, luminescence inhibition; Potency, µM (series often up to 57.5 µM), actives largely listed as inhibitors; 360,000 tested, 6.9% active; also: nearly all actives have a fitted effect of over 55% in size
Target sequence (P08659 whole entry, looked up): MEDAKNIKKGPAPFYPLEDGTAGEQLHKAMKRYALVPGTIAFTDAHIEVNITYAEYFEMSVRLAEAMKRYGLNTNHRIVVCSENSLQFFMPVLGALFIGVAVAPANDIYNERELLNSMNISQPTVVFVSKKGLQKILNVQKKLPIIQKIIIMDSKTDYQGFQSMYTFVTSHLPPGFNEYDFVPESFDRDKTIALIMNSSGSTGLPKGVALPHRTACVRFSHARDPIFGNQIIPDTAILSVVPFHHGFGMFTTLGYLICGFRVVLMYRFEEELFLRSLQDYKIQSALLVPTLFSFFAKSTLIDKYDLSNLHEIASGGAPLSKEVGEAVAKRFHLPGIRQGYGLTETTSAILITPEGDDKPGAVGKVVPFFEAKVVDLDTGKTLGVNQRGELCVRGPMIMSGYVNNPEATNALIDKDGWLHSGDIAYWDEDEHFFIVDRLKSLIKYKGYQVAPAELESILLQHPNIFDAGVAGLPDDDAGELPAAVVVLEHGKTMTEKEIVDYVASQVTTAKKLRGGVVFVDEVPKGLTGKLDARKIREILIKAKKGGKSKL
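Purified P. pyralis luciferase, 10 nM final, with Km-level 10 uM D-luciferin and 10 uM ATP in 50 mM Tris acetate pH 7.5, 10 mM Mg acetate, 0.01% Tween-20, 0.05% BSA; 6-point qHTS titration about 60 µM downward; luminescence read.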
Rab9 prom act = Rab9 promoter activation. Huh7 Rab9 promoter-luciferase reporter, luminescence, 24 h. Potency, µM (doses to about 9.22 µM), actives largely listed as activators. 320,000 tested, 2.8% active. AID 485297; also: nearly all actives have a fitted effect of over 60% in size
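Using Huh7 cells stably transfected with Rab9 promoter–luciferase, compounds were incubated 24 h at 37 °C, 5% CO2; luciferase luminescence was read 10 min after reagent addition.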
Numbers stand for hits; n = inactive; u = inconclusive; x = not tested or not shown; [ ] = dose if it differs, or a comment. Only some compounds are listed: those with a hit (about 7.4% of all), similar ones and a draw of the others. Calls follow the shape of the dose curve; as a rule, active = well fitted curve in the direction sought with a large enough effect; inconclusive = small, poorly fitted or top-dose-only effect, or another doubt; inactive = no such curve, though single readings can be large; an effect the other way counts as inactive or inconclusive.

SMILES	NPC1 prom act	ELG1 genotoxic	SMN2 splice enh	FLuc modulator	Rab9 prom act
O=C(NNC(=O)c1ccc(Br)o1)c1ccc(NC(=O)c2ccccc2)cc1	n	n	n	n	n
CCS(=O)(=O)N1Cc2ccccc2CC1C(=O)Nc1nc2ccccc2[nH]1 (stereo unspecified)	n	u	u	15.1µM	n
CCc1nnc(NC(=O)CSc2ccc(-c3ccc(-n4cccn4)cc3)nn2)s1	u	5.8µM	x	1.2µM	2.51µM
COc1cc2ccccc2cc1C(=O)Nc1cc(C)ccn1	u	u	x	12µM	3.2µM
Cc1ccc(/C([O-])=C(/C(=S)Nc2ccc(SC(F)F)cc2)[n+]2ccccc2)cc1[N+](=O)[O-]	n	n	n	n	n
O=C(COc1ccc(F)cc1)NCc1ccc2c(c1)CCN2C(=O)c1ccccc1	x	x	x	n	x
C/C(=N\NC(=O)c1sccc1C)c1cccnc1	u	u	x	13µM	u
CCOC(=O)c1cc(=O)n2[nH]c(-c3ccc(C)cc3)cc2n1	n	u	u	13µM	n
Cc1ccc(NC(=O)CN(C)S(=O)(=O)c2cnc[nH]2)cc1	x	x	n	n	x
Cc1ccccc1Nc1c(-c2ccc(N3CCOCC3)cc2)nc2cccc(C)n12	x	x	n	1.3µM	x
O=C(Nc1ccccc1)OCCCc1ccccc1	u	n	u	19µM	u
c1csc(-c2nc3c4ccccc4c4ccccc4c3[nH]2)c1	n	n	n	15µM	n
CCCC(=O)n1nc(-c2ccc(Cl)cc2)nc1SC	n	u	u	u	n
COc1ccc(CNCc2c(F)cccc2F)cc1OC	n	n	x	n	n
O=C(N/N=C/c1cccc(NC(=O)c2ccc(Cl)cc2)c1)c1cccc(O)c1	1.3µM	n	x	1.9µM	2.8µM
CC(=O)Nc1c(O)nc(SCC(=O)Nc2ccc(C(C)=O)cc2)[nH]c1=O	u	9.2µM	u	u	u
Cc1ccc(N2Cc3ccccc3C2=S)cc1	2.8µM	n	11µM	4.8µM	2.5µM
O=C(NCc1ccco1)c1cc(-c2ccc(Cl)cc2)on1	3.2µM	n	n	n	u
Cc1nc(-c2coc3cc(C)c(N=O)c(O)c3/c2=N\N)cs1	n	n	n	u	n
Clc1ccc(/C=C\c2nccc3c2[nH]c2ccccc23)cc1	n	n	n	3.79µM	n
Cc1nc(NC(=O)C2CC2)sc1C(=O)Nc1ccccc1Cl	3.5µM	n	x	u	2.5µM
O=C(CSc1ccc2ccccc2n1)NCc1ccc2c(c1)OCO2	n	n	n	u	n
Cc1ccc(S(=O)(=O)N2CCc3c2cc([N+](=O)[O-])cc3[N+](=O)[O-])cc1	n	n	x	n	n[1.84 µM]
Oc1ccc(/C=N/Nc2ccc(C(F)(F)F)cn2)cc1	u	u	16µM	17µM	3.5µM
Cc1cc(-n2c(C)cc(C(=O)COc3ccc4ccc(=O)oc4c3)c2C)no1	n	n	n	17µM	n
SMILES	NPC1 prom act	ELG1 genotoxic	SMN2 splice enh	FLuc modulator	Rab9 prom act
Nc1ccc2nc(-c3cccc(-c4nc5ccc(N)cc5[nH]4)n3)[nH]c2c1	n	n	x	9.5µM	n
CCCn1c(C)nc2c(NCc3ccccc3)nc(C)nc21	x	x	n	x	x
Cc1ccc(OCCCCn2c(CCNC(=O)C(C)(C)C)nc3ccccc32)cc1	x	x	n	n	x
CCn1cc(C(=O)N(C)Cc2ccccc2)c(=O)c2cc(S(=O)(=O)N3CCCCC3)ccc21	x	x	n	n	x
COc1ccc(-c2csc(N(C)C(=O)c3ccco3)n2)cc1	u	u	x	11µM	4µM
O=C(NC(=S)Nn1cnc2c(cnn2-c2ccccc2)c1=O)c1ccccc1	n	n	n	n	n
CCN1CCC(N(Cc2ccc(F)cc2)C(=O)Nc2cc(Cl)ccc2C(=O)OC)CC1	x	x	x	n	x
COc1cc(CNc2ncc(-c3ccc(Br)cc3)n2C)cc(OC)c1O	n	n	x	n	n
O=C(CCCc1ccccc1)Nc1cccc(C(=O)O)c1	0.32µM	n	1.6µM	0.38µM	0.25µM
COc1ccc(S(=O)(=O)N2CCN(C(=S)Nc3ccc(S(N)(=O)=O)cc3)CC2)cc1	n	n	x	n	n
COc1cc2c(C#N)c(N3CCOCC3)nc(N)c2c(N)n1	n	n	n	u	n
CC(=O)Nc1ccc2oc(-c3ccccc3Br)nc2c1	0.89µM	1.8µM	11µM	2.4µM	0.45µM
CCCCc1ccc(NC(=O)Nc2cccnc2)cc1	u	u	x	6.01µM	u
C=CCn1c(=O)n(CC=C)c(=O)n(CC=C)c1=O	x	x	n	x	x
CCc1ccc(NC(=O)c2cnccn2)cc1	1.26µM	u	x	5.36µM	1.26µM
Cc1cc(NC(=O)COC(=O)c2ccccc2NCCO)no1	x	n	x	x	x
COc1ccccc1-c1ccc(/C=C2/C=C(C)OC2=O)o1	n	n	n	u	n
Cc1oc2cc3oc(=O)c(CC(=O)N4CCCCC4)c(C)c3cc2c1C	x	x	n	n	x
COc1cc(OC)cc(C(=O)NNC(=S)Nc2ccccc2OC)c1	n	n	n	21µM	n
CCN1CCN(Cc2ccc(NC(=O)c3cc(NC(=O)c4ccc5n[nH]nc5c4)cc(OC)c3)cc2C(F)(F)F)CC1	n	n	x	2.7µM	n
Cc1ccc(C(=O)NCCc2ccccc2)cc1	u	u	x	0.536µM	0.0398µM
O=C(Nc1cc(F)c(Br)cc1F)c1ccc(Cl)cc1	2.2µM	u	x	2.7µM	1.8µM
CCOC(=O)c1ccc(NC(=O)CCn2nnc3ccccc32)cc1	n	n	n	n	n
COc1ccc2nc(-c3ccc(Cl)cc3)cc(C(=O)O)c2c1	n	n	x	8.5µM	n
CCN(CC)c1ccc(N=CN2CCOCC2)cc1	n	n	x	u	n
SMILES	NPC1 prom act	ELG1 genotoxic	SMN2 splice enh	FLuc modulator	Rab9 prom act
Cc1ccc2nc(-c3ccc(C)o3)c(Nc3ccc4c(c3)OCCO4)n2c1	x	x	8.9µM	21µM	x
Cc1ccc(Cn2cnc3nc4c(cc3c2=O)CC(C)CC4)cc1 (stereo unspecified)	x	x	x	12µM	x
COc1ccc(C2=NN3C(=O)c4c(ccc(OC)c4OC)C3C2)cc1 (stereo unspecified)	n	n	n	16.9µM	n
COc1ccc(NC(=O)c2sc(=S)[nH]c2N)cc1	n	n	u	16.9µM	n
CCc1ccccc1NS(=O)(=O)c1ccc(-c2coc(C)n2)cc1	x	x	x	n	x
Cc1ccc(C(=O)N/N=C\c2cc3c(cc2Br)OCO3)cn1	n	u	x	n	n
COC(=O)c1c(N)n(-c2cc(Cl)cc(Cl)c2)c2nc3ccccc3nc12	x	x	n	n	x
COC(=O)C1=C(c2ccccc2)c2ccccc2S(=O)(=O)N1CC(=O)Nc1ccccc1Cl	x	x	n	n	x
Cc1nc2sc(C(=O)c3ccccc3)c(N)c2c(C)c1C	n	n	n	u	n
Cc1cc(C(=O)CSc2nc3ccc(Cl)cc3[nH]2)c(C)n1CC1CCCO1 (stereo unspecified)	n	n	n	u	n
